Results filed as inconclusive are left out. Calls of active or inactive are those of the source. Unless noted, calls come from the whole dose curve; as a rule, active = well fitted curve in the direction sought with a large enough effect; inconclusive = small, poorly fitted or top-dose-only effect, or another doubt; inactive = no such curve, though single readings can be large; an effect the other way counts as inactive or inconclusive.
How the values were obtained:
[1] = target: Aldehyde dehydrogenase, mitochondrial (Homo sapiens) (UniProt P05091); experiment: qHTS for Inhibitors of the Aldehyde Dehydrogenase Family (ALDH2) Validation screens (AID 2061302; active = well fitted inhibition curve with a large enough effect; title and protocol of this record describe different tests;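 note: plate controls were DMSO vehicle for no effect and maximal DPI positive control response for full effect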)
[2] = target: Retinaldehyde dehydrogenase 3 (Homo sapiens) (UniProt P47895); experiment: qHTS for Inhibitors of the Aldehyde Dehydrogenase Family (ALDH1A3) Validation screen (AID 2061312); note: % is set by controls: 0 for no effect and ±100 for the full control effect; nearly all actives have a fitted effect of over 45% in size
[3] = BET inhibitor-based combinations targeting novel dependencies in MECOM-rearranged (r) AML: SET-2 cell line (AID 2202231); conditions: SET-2 AML cells viability, CellTiter-Glo luminescence, 48 h; viability: active compounds read low, concentration not given here; note: nearly all actives have a fitted effect of over 35% in size; note: potency is the fitted concentration of half-maximal effect;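 for viability: plate controls were DMSO treated cells for no effect and wells without cells for full effect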
Procedure, shortened: (§1)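 Cells were plated at 500 per well and exposed to an 11-point dose series of each drug for 48 hr. Viability was measured by CellTiter-Glo luminescence, normalized to DMSO and empty-well controls, and summarized as AUC and per-cell-line Z-AUC.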

[4] = BET inhibitor-based combinations targeting novel dependencies in MECOM-rearranged (r) AML: OCI-AML3 cell line (AID 2202232); conditions: Potency: OCI-AML3 viability; note: nearly all actives have a fitted effect of over 35% in size; note: potency is the fitted concentration of half-maximal effect
Procedure, shortened: as §1

[5] = BET inhibitor-based combinations targeting novel dependencies in MECOM-rearranged (r) AML: MV-4-11 cell line (AID 2202233); note: nearly all actives have a fitted effect of over 45% in size; note: potency is the fitted concentration of half-maximal effect
Procedure, shortened: (§2)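 Activity is given as area under the curve and as Z-AUC, mean-centred within each cell line. It comes from 11-point dose curves normalized to DMSO and empty wells. CellTiter-Glo luminescence was read after 48 hr drug exposure of 500 cells/well.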

[6] = BET inhibitor-based combinations targeting novel dependencies in MECOM-rearranged (r) AML: HNT-34 cell line (AID 2202234); note: nearly all actives have a fitted effect of over 35% in size; note: potency is the fitted concentration of half-maximal effect
Procedure, shortened: as §2

[7] = BET inhibitor-based combinations targeting novel dependencies in MECOM-rearranged (r) AML: UCSD-AML1 cell line (AID 2202235); note: nearly all actives have a fitted effect of over 40% in size; note: potency is the fitted concentration of half-maximal effect
Procedure, shortened: as §2

[8] = BET inhibitor-based combinations targeting novel dependencies in MECOM-rearranged (r) AML: AML-191 cell line (AID 2202236; note: nearly all actives have a fitted effect of over 35% in size; note: potency is the fitted concentration of half-maximal effect)
Procedure, shortened: as §1

[9] = BET inhibitor-based combinations targeting novel dependencies in MECOM-rearranged (r) AML: AML-194 cell line (AID 2202237; note: nearly all actives have a fitted effect of over 40% in size; note: potency is the fitted concentration of half-maximal effect)
Procedure, shortened: as §1

[10] = target: Aldehyde dehydrogenase, mitochondrial (Homo sapiens) (UniProt P05091); experiment: qHTS for Inhibitors of the Aldehyde Dehydrogenase Family (ALDH2) Confirmatory screens (AID 2061303; active = well fitted inhibition curve with a large enough effect; title and protocol of this record describe different tests; note: % is set by controls: 0 for no effect and ±100 for the full control effect; nearly all actives have a fitted effect of over 45% in size)
[11] = target: Retinaldehyde dehydrogenase 3 (Homo sapiens) (UniProt P47895); experiment: qHTS for Inhibitors of the Aldehyde Dehydrogenase Family (ALDH1A3) Primary screen (AID 2061315);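 note: plate controls were DMSO vehicle for no effect and reference inhibitor for full effect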

Cc1nc2c([nH]1)c(=O)n(C)c(=O)n2Cc1ccco1
inactive: Potency [1] | Potency [2]

COc1ccc(CN(CCN(C)C)c2ccccn2)cc1
inactive: Potency [1] | Potency [2]

C[N+](C)(C)CCO
inactive: Potency [1] | Potency [2]

O=C1NCC2(CCN(CCc3ccccc3)CC2)O1
inactive: Potency [1] | Potency [2]

CC(C)NCC(O)c1cc(O)cc(O)c1 (centres undefined)
inactive: Potency [1] | Potency [2]

Cc1ccc(Cl)c(Nc2ccccc2C(=O)O)c1Cl
inactive: Potency [1] | Potency [2]

CN1Cc2c(N)cccc2C(c2ccccc2)C1 (centres undefined)
inactive: Potency [1] | Potency [2]

CN(C)CC[C@@H](c1ccc(Br)cc1)c1ccccn1
inactive: Potency [1] | Potency [2]

C[N+](C)(C)CCOP(=O)(O)OP(=O)([O-])OC[C@H]1O[C@@H](n2ccc(N)nc2=O)[C@H](O)[C@@H]1O
inactive: Potency [1] | Potency [2]

NCCCCCCCCCCN
inactive: Potency [1] | Potency [2]

CC1=C(CC(=O)O)c2cc(F)ccc2/C1=C\c1ccc(S(C)(=O)=O)cc1
inactive: Potency [1] | Potency [2]

O=C(NOCC1CC1)c1cc(Br)c(F)c(F)c1Nc1ccc(I)cc1Cl
inactive: Potency [1] | Potency [2]

Nc1ccn([C@@H]2O[C@H](CO)[C@@H](O)[C@@H]2O)c(=O)n1
inactive: Potency [1] | Potency [2]

CN(C)CCCN1c2ccccc2Sc2ccc(Cl)cc21
inactive: Potency [1] | Potency [2]

CC(C)NC[C@H](O)COc1cccc2ccccc12
inactive: Potency [1] | Potency [2]

CCn1cc(C(=O)O)c(=O)c2ccc(C)nc21
inactive: Potency [1] | Potency [2]

COc1ccc(C(=O)/C(Cc2cc(OC)c(OC)c(OC)c2)=C(\C(=O)O)c2ccc3c(c2)OCO3)cc1
inactive: Potency [1] | Potency [2]

N=c1ccn2c(n1)O[C@H]1[C@H](O)[C@@H](CO)O[C@H]12
inactive: Potency [1] | Potency [2]

O=c1cc(-c2ccccc2)[nH]c2nc(Cl)ccc12
inactive: Potency [1] | Potency [2]

CN=C(NC#N)NCCSCc1nc[nH]c1C
inactive: Potency [1] | Potency [2]

N[C@@H]1CONC1=O
inactive: Potency [1] | Potency [2] | viability [3] 117% | Potency [4] | Potency [5] | Potency [6] | Potency [7] | Potency [8] | Potency [9]

O=C(Nc1ccc([N+](=O)[O-])cc1Cl)c1cc(Cl)ccc1O
inactive: Potency [1]
active: Potency [5] 4.17 µM | Potency [6] 1.05 µM | Potency [8] 1.05 µM | Potency [9] 1.48 µM

COc1nc(C)nc(Cl)c1NC1=NCCN1
inactive: Potency [1] | Potency [2] | viability [3] 107% | Potency [4] | Potency [6] | Potency [7] | Potency [8] | Potency [9]

CCCC(CCC)C(=O)O
inactive: Potency [1] | Potency [2] | viability [3] 112% | Potency [4] | Potency [5] | Potency [6] | Potency [7] | Potency [8] | Potency [9]

Cn1cnc2c1c(=O)[nH]c(=O)n2C
inactive: Potency [1] | Potency [2] | viability [3] 114% | Potency [4] | Potency [5] | Potency [6] | Potency [7] | Potency [8] | Potency [9]

CCN(CC)CCNCc1ccc(-c2ccccc2)o1
inactive: Potency [10]

CC(=O)[C@H]1CC[C@H]2[C@@H]3CCC4=CC(=O)CC[C@]4(C)[C@H]3CC[C@]12C
inactive: Potency [1] | Potency [2]

COc1cc2c(cc1OC)C1CC(=O)C(CC(C)C)CN1CC2 (centres undefined)
inactive: Potency [1] | Potency [2] | viability [3] 109% | Potency [4] | Potency [6] | Potency [8] | Potency [9]

CN1CCN(C2=Nc3cc(Cl)ccc3Nc3ccccc32)CC1
active: Potency [6] 20.9 µM
inactive: Potency [1] | Potency [2] | Potency [4] | Potency [5]

NCCCC(N)(C(=O)O)C(F)F (centres undefined)
inactive: Potency [1] | viability [3] 102% | Potency [4] | Potency [5] | Potency [6] | Potency [7] | Potency [8] | Potency [9]

COc1cc2nc(N3CCCN(C)CC3)nc(NC3CCN(Cc4ccccc4)CC3)c2cc1OC
inactive: Potency [1]
active: Potency [3] 18.6 µM | Potency [4] 8.33 µM | Potency [5] 6.61 µM | Potency [6] 7.42 µM | Potency [7] 6.61 µM | Potency [8] 14.8 µM | Potency [9] 10.5 µM

O=c1c(-c2ccc(O)cc2)coc2cc(O[C@@H]3O[C@H](CO)[C@@H](O)[C@H](O)[C@H]3O)ccc12
active: Potency [5] 20.9 µM
inactive: Potency [1] | viability [3] 119% | Potency [6]

CN(C)CCOC(c1ccccc1)c1ccccc1
inactive: Potency [1] | Potency [5] | Potency [6] | Potency [7] | Potency [8] | Potency [9]

CC(=O)OCC(=O)[C@@]1(O)CC[C@H]2[C@@H]3CCC4=CC(=O)CC[C@]4(C)[C@H]3C(=O)C[C@@]21C
inactive: Potency [1] | Potency [2] | viability [3] 122% | Potency [4] | Potency [6] | Potency [8] | Potency [9]

Cn1c(=O)c2c(ncn2C)n(C)c1=O
inactive: Potency [1] | Potency [2] | viability [3] 97.8% | Potency [4] | Potency [5] | Potency [6] | Potency [7] | Potency [8] | Potency [9]

NC[C@H](O)c1ccc(O)c(O)c1
inactive: Potency [1] | Potency [11] | viability [3] 116% | Potency [4] | Potency [5] | Potency [6] | Potency [7] | Potency [8]

O=C1CCC(c2ccc(-n3ccnc3)cc2)=NN1
inactive: Potency [1] | Potency [2]

N[C@@H](Cc1ccc(O)c(O)c1)C(=O)O
inactive: Potency [1] | viability [3] 105% | Potency [4] | Potency [5] | Potency [6] | Potency [8] | Potency [9]

— PubChem BioAssay (NCATS)
